# Assay results published in PubChem BioAssay AID1645855 (Buhrlage Lab, Dana-Farber Cancer Institute and Novartis …, 2021).
# The campaign covered roughly 47,000 compounds. About 3,100 (6.6%) were called active. Shown is part of a subset that was picked to be rich in actives. Values without a mark were called inactive. Rule as the data show it: active = inhibition above about 30%; inactive = the rest.
# Molecular target: Ubiquitin carboxyl-terminal hydrolase 17-like protein 5 (Homo sapiens) (UniProt A8MUK1)
# Sequence (A8MUK1 whole entry, looked up): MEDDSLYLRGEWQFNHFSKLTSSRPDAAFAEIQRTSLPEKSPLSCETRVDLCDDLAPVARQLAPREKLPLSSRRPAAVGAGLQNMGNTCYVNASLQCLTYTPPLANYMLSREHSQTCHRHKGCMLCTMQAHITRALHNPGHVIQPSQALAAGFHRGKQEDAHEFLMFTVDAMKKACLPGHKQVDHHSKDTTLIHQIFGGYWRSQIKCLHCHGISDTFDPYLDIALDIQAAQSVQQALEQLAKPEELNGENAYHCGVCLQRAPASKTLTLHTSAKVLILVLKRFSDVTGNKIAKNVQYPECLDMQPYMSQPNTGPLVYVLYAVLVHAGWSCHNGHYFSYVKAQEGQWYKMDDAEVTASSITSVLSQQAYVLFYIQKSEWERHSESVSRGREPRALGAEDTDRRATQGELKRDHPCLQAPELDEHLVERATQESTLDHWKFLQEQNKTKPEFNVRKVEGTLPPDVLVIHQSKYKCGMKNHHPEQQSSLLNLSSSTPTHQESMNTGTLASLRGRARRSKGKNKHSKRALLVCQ
# Assay: blocks human USP17 ubiquitin-rhodamine cleavage (AID 1645855)
# Conditions: purified USP17, Ub-rhodamine cleavage fluorescence, 3 h; at 50 µM; active compounds read high
row,SMILES,inhibition
1,CC(C)Oc1ccc(CNC(=O)C2CCCN(c3ccc(N4CCOCC4)nn3)C2)cc1 (configuration not stated),-6.08%
2,COc1ccccc1N1CCN(C(=O)CSc2cc(=O)n(C)c3cc(Cl)ccc23)CC1,-7.92%
3,CCc1ccc(NC(=O)Cn2cnc(S(=O)(=O)N3CCOCC3)c2)cc1,24.3%
4,O=C(CCc1nnc2ccc(N3CCCCC3)nn12)NCCC1=CCCCC1,1.2%
5,Cc1sc(NC(=O)c2ccc(S(=O)(=O)N(C)CC3CCCO3)cc2)c(C(N)=O)c1C (configuration not stated),40.5% (active)
6,COc1ccc(NC(=O)Cc2noc(-c3cccc(OC)c3)n2)cc1,35.7% (active)
7,Cc1ccc2[nH]cc(C(C(=O)O)N3CCN(c4ccc(C(F)(F)F)cn4)CC3)c2c1 (configuration not stated),-4.78%
8,Cc1nnc(OCC(=O)Nc2ccc(OC(F)(F)F)cc2)c2ccccc12,77.7% (active)
9,O=C1CNC(=O)N1CC(O)Cn1c2ccc(Br)cc2c2cc(Br)ccc21 (configuration not stated),40.1% (active)
10,COc1ccc2c(Sc3ccccc3)c(C(=O)NCc3ccc4c(c3)OCO4)[nH]c2c1,-5.49%
11,COc1ccc(NS(=O)(=O)c2cc(NC(=O)COc3ccccc3F)ccc2OC)cc1,6.42%
12,Cc1cc(OCC(=O)Oc2ccc(-n3cnnn3)cc2)cc(C)c1Cl,-0.253%
13,CC1COc2ccccc2N1C(=O)c1ccc(F)cc1 (configuration not stated),0.747%
14,CCc1nnc(NC(=O)c2cc(-c3ccc(C)c(C)c3O)n[nH]2)s1,16.7%
15,CC(=O)O[C@H]1C[C@@]23COC(=O)/C=C(\C)CCOC(=O)/C=C/C=C\C(=O)O[C@@H]4C[C@@H](O[C@@H]2C=C1C)[C@@]1(CO1)[C@]43C,-0.539%
16,Cc1cccc(-c2nnc(-c3cccc(S(=O)(=O)N4CCCC4)c3)o2)c1,6.44%
17,CC(C)Cc1nc2sc3c(N(CCO)Cc4ccccc4)ncnc3c2c2c1COC(C)(C)C2,29.6%
18,Cn1c(CCN2CCCC2)nc2cc(NS(=O)(=O)c3ccccc3)ccc21,60.7% (active)
19,COCCCNC(=O)[C@H](Cc1ccccc1)NC(=O)N1CCn2c1nc1ccccc12,-0.405%

row,SMILES,inhibition
1,COc1ccccc1CNCc1c(C(=O)O)c(C)n(-c2ccccc2)c1C,6.79%
2,COc1cc(O)sc1C=Nc1ccc(Oc2ccccc2)cc1,9.93%
3,C=C1CCC2[C@](C)(CCC[C@]2(C)C(=O)OC)[C@H]1CCc1ccoc1C[N+](C)(C)Cc1ccccc1 (some centres not stated),31.1% (active)
4,COCCN(CCOC)S(=O)(=O)c1ccc(C(=O)Nc2sccc2C(N)=O)cc1,7.55%
5,Cc1ccc(C)c(S(=O)(=O)Nc2ccc(C(=O)NCc3ccc(F)cc3)cc2)c1,-4.3%
6,CCc1cccc(C)c1NC(=O)C1=Cc2cc(OC)ccc2OC1,-6.4%
7,CS(=O)(=O)Nc1cccc(C#CCN)c1,-24.2%
8,COc1ccccc1C(=O)Nc1cccn2nc(C3CCC3)nc12,2.42%
9,O=C(C1CC1)N1CCc2cc(S(=O)(=O)NCCCN3CCN(Cc4ccccc4)CC3)ccc21,-6.1%
10,O=C(Cc1cccc(C(F)(F)F)c1)Nc1cccn2ncnc12,-3.85%
11,CCN1CCC2(CC1)OC(=O)C(C)=C2C(=O)Nc1cc(C)ccc1C,-4.59%
12,CN(CC(=O)Nc1ccc(F)cc1Cl)Cc1ccc2c(c1)OCO2,-5.43%
13,O=C(c1ccc(N2CCCC2)nn1)N1CCN(c2ccccn2)CC1,-6.98%
14,O=C(Cc1cccc(F)c1)NC1(c2nc(C3CC3)no2)CCCCC1,5.03%
15,COc1ccc(NC(=O)c2cc(CN3CCOCC3)on2)cc1,-3.06%
16,CCOC(=O)c1cnc2c(C(F)(F)F)cccc2c1Sc1ccc(C)cc1C,3.52%
17,CC(=O)Nc1nsc(N2CCC(C(=O)NCc3cccc(C)c3)CC2)n1,-1.72%
18,COc1cccc(-n2nnc(-c3nnc(-c4ccccc4)o3)c2C)c1,54.7% (active)
19,O=C(CCc1nnc2n(CCc3ccccc3)c(=O)c3ccccc3n12)NCCN1CCCC1,13.7%

row,SMILES,inhibition
1,CC1CCN(c2ncc3c(n2)CCC(C(=O)NC(C)c2cccnc2)C3)CC1 (configuration not stated),-33.2%
2,CCOc1ccc(Nc2nc(O)c(CC(=O)Nc3cccc(C)c3)s2)cc1,7.74%
3,COc1ccc(OC)c(CNC(=O)c2nnc(C(=O)Nc3ccc(F)cc3)s2)c1,14.8%
4,COc1cccc(NC(=O)c2nn(-c3ccc(F)cc3)c(OC)cc2=O)c1,-0.739%
5,CCCCc1nc2sc3c(SCC(=O)NCc4ccccc4)ncnc3c2c2c1CCC2,44.6% (active)
6,COc1cccc(NC(=O)N2CC[C@H]3N(C)CC[C@@]3(C(=O)N3CCCC3)CC2)c1,-21.3%
7,CC1=C(c2ccc(F)cc2)S(=O)(=O)N=C1Nc1ccccc1Cl,22.6%
8,CC(O)CNc1ncnc2c1oc1nc(C(C)C)c3c(c12)CCC3 (configuration not stated),3.5%
9,COc1ccc(NC(=O)c2c(N3CCCC3=O)c3cc(F)ccc3n2C)cc1Cl,-15.2%
10,COc1ccc(S(=O)(=O)N(C(=O)c2ccccc2)c2ccc3oc4c(c3c2)CCCC4)cc1,-2.79%
11,Cc1c(C(=O)NC2CCCCC2)oc2ccccc12,0.0641%
12,C=C1CCC2[C@](C)(CCC[C@]2(C)C(=O)OC)[C@H]1CCc1ccoc1CNCC(=O)O (some centres not stated),28%
13,O=C(Nc1cccc2ccccc12)N1CCN(Cc2ccc3c(c2)OCO3)CC1,41% (active)
14,CCc1nc2ccc(C(=O)Nc3nc(-c4ccc5c(c4)CCN5C(=O)c4ccccc4C)c(C)s3)cc2nc1CC,-14.3%
15,CCC(CC)C(=O)N1CCC(c2nc3c(nnn3Cc3ccccc3)c(=O)[nH]2)CC1,14.7%
16,COc1cccc(-c2cn3c4c(=O)n(C)c(=O)n(C)c4nc3n2-c2ccc(OC)c(OC)c2)c1,20.6%
17,CCC(Oc1ccccc1)C(=O)NCc1ccc2c(c1)OCO2 (configuration not stated),-0.19%
18,COc1ccccc1CNC(=O)c1ccc2c(c1)CCN2C(=O)C1CC1,-10.3%
19,COc1ccc(S(=O)(=O)N2CC(C(=O)NC3CCCCC3)C3(CCOCC3)C2)cc1 (configuration not stated),0.196%
